Among the data in PubChem BioAssay (NCI) are growth values, retold here.

The panel holds about 83,000 compounds, 20% with a hit somewhere; the sample as a whole holds those more often.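 Each cell line was grown in a 96-well plate and treated with one concentration of compound for 48 hours. Values below 10 were considered active.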 The source made the active and inactive calls.

For the assay, the system named is CCRF-CEM leukemia. Briefly: NCI-60 one-dose screen, 48 h (100 = growth as untreated, 0 = no growth, -100 = all killed). As to conditions: 10 µM unless noted.
On to `O=C(Nc1ccc(S(=O)(=O)N2CCCCC2)cc1)C(Cl)Cl`, for which the growth was 127% (inactive).
With `O=C(c1ccc(Cl)cc1)C1[C@H](c2ccccc2Cl)[C@@H](c2ccccc2)NC12C(=O)Nc1ccccc12` (stereo partly drawn) the figure was 4.66% (active).
To `O=C(c1ccc(O)cc1)C1[C@H](c2ccc(Cl)cc2)[C@@H](c2ccccc2)NC12C(=O)Nc1ccccc12` (stereo partly drawn) belongs -7.04% (active); to `Cc1ccc2nc(SCc3ccccc3F)n(-c3ccccc3)c(=O)c2c1`, 73% (inactive); to `CCCCNc1ccc2c3c(cccc13)C(=O)N(NCC(O)COc1ccc3c(C)cc(=O)oc3c1)C2=O` (stereo not drawn), 84.2% (inactive).
With `c1n[nH]cc1-c1nc2ccc3[nH]ncc3c2c2c1CC1(CC2)COC1`, the growth was 30.3% (inactive).
`CCN1CCN(Cc2ccc(C(=O)Nc3cccc(Nc4ccc5c(OC)cccc5n4)c3)cc2C(F)(F)F)CC1`: the growth is -30.5% (active).
With `O=C(NN1C(=O)/C(=C/C=C/c2ccc([N+](=O)[O-])o2)SC1=S)c1ccc([N+](=O)[O-])cc1` the figure was -37.2% (active); with `C=CCn1c(O)c(N=Nc2nc(-c3cc4ccccc4oc3=O)cs2)c2ccccc21`, 35.8% (inactive); with `CCCCCCCCCCCCCCCCCC(=O)Nc1ccc(OC)cc1`, 86.4% (inactive).
To `Cn1cc(-c2cc(N)n3nc(-c4c[nH]c5ccc(Cl)cc45)cc3n2)c2cc(Br)cnc21` belongs -66.1% (active).
With `COC(=O)c1ccc(-c2c(-c3ccccc3)c(F)c3oc(C(=O)OC)c(N)c3c2-c2ccccc2)cc1` the figure was 95% (inactive); with `COc1ccc(-c2nc3ccccc3n2CC(=O)N=Nc2c(O)[nH]c3ccc(Br)cc23)cc1`, 67.2% (inactive).
